The record followed here is the OligoGym collection.
Note: reference of the scale not given here.

One experiment addresses ALAD. Put plainly: pooled miR-30 sensor sort-seq; sequence = guide strand. To be noted: shRNA.
Regarding TGGATTGCCTCAATAGCTGGGG, the sensor-assay potency score (higher = more potent) is -0.361.

Sequence TTGACTTAGCTGCATCCCGGAA had a sensor-assay potency score (higher = more potent) of -1.25.

As to TACCACCTGACATCCTGCCTTG, the sensor-assay potency score (higher = more potent) is -0.254.

On to TAGTGGGTGGAAGTAGCCGCTG, for which the sensor-assay potency score (higher = more potent) is -1.31.

For TATGTCATCAGGAACATCCGTG, the sensor-assay potency score (higher = more potent) amounted to 0.268.

TTTAAAGTTCTAGTTCTTGGGC showed a sensor-assay potency score (higher = more potent) of -0.0518.

In turn, TGATAGGCTGTATGTCATCAGG yielded a sensor-assay potency score (higher = more potent) of -1.65.

The sequence TAGGTGATGATGATGTCAGCAC gave a sensor-assay potency score (higher = more potent) of 0.277.

As for TAGGCTGTATGTCATCAGGAAC, the sensor-assay potency score (higher = more potent) was -1.11.

The sequence ATGTCATCAGGAACATCCGTGA gave a sensor-assay potency score (higher = more potent) of -0.798.

As for AAATTTGGCACTGTAGCTCATC, the sensor-assay potency score (higher = more potent) was -0.696.

As for TTTGGTTTTCACTTGTCTGAGG, the sensor-assay potency score (higher = more potent) is -0.0275.

ATGATGTCAGCACCTGCTCTGC came in with a sensor-assay potency score (higher = more potent) of -1.4.

A further experiment concerns the target ALDH1A1. The experiment is described as above. Conditions: shRNA.
TGCCTTGTCAACATCCTCCTTA displayed a sensor-assay potency score (higher = more potent) of 0.465.

In turn, TTAAAATCTACTATATTAGTGA came in with a sensor-assay potency score (higher = more potent) of 0.534.

In turn, AAATTCAACAGCATTGTCCAAG had a sensor-assay potency score (higher = more potent) of -0.656.

Sequence TTAGCTATTGAAGAGCTTCTCT showed a sensor-assay potency score (higher = more potent) of 0.445.

Take TGATTTGCTGCACTGGTCCAAA: the sensor-assay potency score (higher = more potent) was -0.586.

With TTGAATCTTCAAATCGGTGAGT, the sensor-assay potency score (higher = more potent) was determined as 0.0111.

Turning to TTATCTCCTTCTTCTACCTGGC, the sensor-assay potency score (higher = more potent) is -0.0648.

On to TGTAACATTAGAGAACACTGTG, for which the sensor-assay potency score (higher = more potent) was 0.545.

On to TAACATTAGAGAACACTGTGGG, for which the sensor-assay potency score (higher = more potent) is 0.962.

Sequence TTAAAGACAGGAAATTTCTTGC registered a sensor-assay potency score (higher = more potent) of -0.236.

As to TAGAAAGTATTGTTTGCTCTTT, the sensor-assay potency score (higher = more potent) was -0.662.

TATATTAGTGACTGTAAGGAGA displayed a sensor-assay potency score (higher = more potent) of -0.658.

TTGGTAAACACTCCTGCTGATA returned a sensor-assay potency score (higher = more potent) of -1.11.

Turning to TTAGAGAACACTGTGGGCTGGA, the sensor-assay potency score (higher = more potent) was 0.618.

In turn, AATACTAATATGATTTAGCTTA yielded a sensor-assay potency score (higher = more potent) of -0.152.

Turning to TAGCGCAATGTTTTGATGCAGC, the sensor-assay potency score (higher = more potent) is -0.601.

In turn, TATTGTTCCTTGTCAATCTGAG showed a sensor-assay potency score (higher = more potent) of 0.207.
